Tau fibril FP: inhibitors of human tau fibril formation; 280,000 compounds, 0.39% hits; K18 P301L tau heparin fibrillization, Alexa594 FP, 6 h; AID 1468; Potency, µM (highest dose often 57.7 µM), for inactives: at the top dose activity, negative = inhibition, usual class: inhibitors; P10636; note: nearly all actives have a fitted effect of over 55% in size
Target sequence (P10636 561-689 P618L limits assumed): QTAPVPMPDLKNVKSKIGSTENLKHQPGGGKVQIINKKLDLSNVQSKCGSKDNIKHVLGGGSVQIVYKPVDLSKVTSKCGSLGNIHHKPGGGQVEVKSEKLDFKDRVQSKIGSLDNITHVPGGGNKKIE
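K18 P301L tau (15 uM unlabeled/0.24 uM Alexa 594-labeled, final) + compound + heparin 20 uM final; 100 mM NaOAc pH 7; 6 hr 37 C; ThT 30 uM final added, 1 hr RT; FP ex 555/em 632 nm.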
Tau fluor counter: counter-screen for tau fibril formation inhibitors; tau K18 P301L Alexa594 fluorescence, heparin fibrillization; Potency, µM (titrated, usually from 57.7 µM), without a hit: top-dose activity change, negative = decrease; 280,000 compounds, 0.93% hits; note: nearly all actives have a fitted effect of over 55% in size
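Human tau K18 P301L (15 uM unlabeled, 0.24 uM Alexa 594-labeled) in 100 mM sodium acetate pH 7 with 20 uM heparin, 6 hr at 37 C. ThT 30 uM added, 1 hr ambient; Alexa 594 FP and total fluorescence read at 555/632 nm.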
Tau ThT inhib: inhibitors of human tau fibril formation, thioflavin T binding; P10636; recombinant tau K18 P301L (four-repeat tau fragment), heparin-induced fibrillization, ThT fluorescence; Potency, µM (highest dose often 57.4 µM), for the others: at the top dose activity, negative = inhibition, actives largely listed as inhibitors; 270,000 compounds, 2.1% hits; AID 1460; note: nearly all actives have a fitted effect of over 55% in size
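Tau K18 P301L fragment (15 uM unlabeled plus 0.24 uM Alexa 594-labeled) in 100 mM sodium acetate pH 7 with compound, fibrillization induced by 20 uM heparin for 6 hr at 37 C. Thioflavin T (30 uM) added, fluorescence read after 1 hr (ex 450, em 510 nm).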
ALDH1A1 inh: blocks purified human ALDH1A1 activity. P00352. Purified ALDH1A1, NADH fluorescence, propionaldehyde substrate. Potency, µM (titrated, usually from 75.3 µM), inactives show at the top dose activity, negative = inhibition, actives largely listed as inhibitors. 220,000 compounds, 7.3% hits. AID 1030; active = well fitted inhibition curve with a large enough effect, not every such curve was filed as active; inconclusive = small, poorly fitted or top-dose-only effect, or another doubt; inactive = no such curve, though single readings can be large or run the other way;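 note: plate controls were no enzyme wells and a reference inhibitor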
Target sequence (P00352 whole entry, looked up): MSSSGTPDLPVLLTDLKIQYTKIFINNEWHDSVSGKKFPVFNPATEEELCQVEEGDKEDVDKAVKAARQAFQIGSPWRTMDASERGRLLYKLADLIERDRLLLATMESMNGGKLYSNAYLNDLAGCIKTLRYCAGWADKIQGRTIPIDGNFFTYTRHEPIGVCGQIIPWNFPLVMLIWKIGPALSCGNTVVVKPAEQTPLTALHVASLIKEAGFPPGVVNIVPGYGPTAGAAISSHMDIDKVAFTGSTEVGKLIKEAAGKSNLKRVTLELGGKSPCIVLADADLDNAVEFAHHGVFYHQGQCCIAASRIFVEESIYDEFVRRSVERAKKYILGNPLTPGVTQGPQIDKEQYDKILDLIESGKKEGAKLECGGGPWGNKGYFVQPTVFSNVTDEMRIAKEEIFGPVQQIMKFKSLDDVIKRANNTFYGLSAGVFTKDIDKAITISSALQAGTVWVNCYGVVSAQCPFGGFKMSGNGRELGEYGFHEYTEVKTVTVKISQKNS
HPGD block: inhibitors of human 15-hydroxyprostaglandin dehydrogenase (HPGD); P15428; purified HPGD, NADH fluorescence kinetic, PGE2 substrate; Potency, µM, for the others: top-dose activity change, negative = inhibition, most hits filed as inhibitors; 150,000 compounds, 4.3% hits; AID 894; active = well fitted inhibition curve with a large enough effect, not every such curve was filed as active; inconclusive = small, poorly fitted or top-dose-only effect, or another doubt; inactive = no such curve, though single readings can be large or run the other way
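20 nM HPGD preincubated 15 min at room temperature with compound in 50 mM Tris-HCl pH 8, 0.01% Tween 20. Started with 1 mM NAD+ and 30 uM prostaglandin E2; NADH fluorescence (360/450 nm) read 5 times over 30-s intervals, last minus first.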
NPSR antagonist: antagonists of human neuropeptide S receptor cAMP signaling | Q6W5P4 | CHO-NPSR cells, cAMP TR-FRET, antagonist mode | Potency, µM (doses to about 38.3 µM), for inactives: at the highest dose activity change, negative = inhibition, most hits filed as inhibitors | 220,000 compounds, 1% hits; note: nearly all actives have a fitted effect of over 50% in size
The depositor's hits bear a star; ? = inconclusive; · = not tested or not shown; [ ] = remark or other dose. An excerpt weighted towards active compounds, which were near 9.5% of everything screened. Unless noted, calls come from the whole dose curve; as a rule, active = well fitted curve in the direction sought with a large enough effect; inconclusive = small, poorly fitted or top-dose-only effect, or another doubt; inactive = no such curve, though single readings can be large; an effect the other way counts as inactive or inconclusive. Unless noted, % is set by controls: 0 for no effect and ±100 for the full control effect; potency is the fitted concentration of half-maximal effect.

SMILES	Tau fibril FP	Tau fluor counter	Tau ThT inhib	ALDH1A1 inh	HPGD block	NPSR antagonist
CCOc1ccc(-n2c(SCC(=O)N3CCCCC3)nc3c([nH]c4ccccc43)c2=O)cc1	-9.8%	-6.7%	-2.2%	·	·	·
COc1ccc(CNC(=O)c2cccs2)cc1	9.0%	-1.9%	-6.9%	?	14.1µM*	-6.3%[46.1 µM]
Cc1ccc(-c2cc(C(=O)Nc3ccc(S(=O)(=O)Nc4cc(C)on4)cc3)c3ccccc3n2)c(C)c1	-4.0%	-7.7%	-9.7%	-0.3%	-25.6%	10µM*
Cc1cc(C)c2c(c1)/C(=N\N=c1\sc3ccccc3n1C)C(=O)N2	6.3%	-7.4%	4.47µM*	·	·	-9.4%
CCCC(O)(CCN(C)C)c1ccc(OC)cc1 (stereo unspecified)	7.0%	-7.8%	-11.6%	10µM*	4.8%	1.1%[46.1 µM]
COc1ccc(-c2nnc3n2-c2ccccc2SC3)cc1OC	3.6%	6.5%	10.1%	15.8µM*	35.5µM*	-22.6%[46.1 µM]
Cc1ccccc1S(=O)(=O)c1c(C)cc(C)n(CC(C)C)c1=O	2.5%	-19.6%	-11.5%	7.94µM*	-3.6%	-23.4%[46.1 µM]
CCSc1nnc2c(Cl)cc(Cl)cn12	7.0%	7.1%	0.3%	0.8%	-9.6%	7.7%[46.1 µM]
CCOc1cc(CNc2ccc(O)cc2)ccc1OCc1ccc(Cl)cc1Cl	22.4µM*	?	12.6µM*	?	-7.2%	-24.1%[46.1 µM]
O=C(Nc1ccc(Cl)c(-c2nc3ccccc3[nH]2)c1)c1ccc2c(c1)OCO2	17.8µM*	?	?	?	-30.8%	-3.0%
CC(C)(C)OC(=O)N1CCC(c2c(C(=O)NCCCN3CCc4ccccc4C3)cnn2-c2ccccc2)CC1	-9.5%	-5.4%	-3.6%	·	·	·
Cc1cc(C)nc(N/N=C/C=C/c2ccccc2)n1	-0.9%	-0.5%	-4.6%	-13.1%	-16.6%	-38.4%
O=C(CNC(c1ccccc1)c1ccccc1)Nc1ccccc1-c1ccccc1	3.4%	-7.2%	-14.0%	?	-19.1%	-53.4%
Cc1ccc(/C=N/n2c(-c3ccc(Cl)cc3)n[nH]c2=S)s1	-8.0%	-10.2%	-4.0%	3.7%	·	8.7%
CCCn1ncc(OC)c(Cl)c1=O	-1.8%	-2.9%	-3.9%	5.3%	-7.2%	4.0%[46.1 µM]
CN(C)c1ccc(C=Nc2ccccc2)cc1	1.2%	-3.6%	3.8%	0.891µM*	-16.3%	2.7%[46.1 µM]
Oc1csc(Cc2nc(-c3ccc(Br)cc3)cs2)n1	4.3%	?	?	28.2µM*	·	-23.9%
COc1ccc(NC(=O)Nc2sc(=S)n(C)c2C)cc1	6.9%	4.8%	5.8%	15.8µM*	·	-26.3%
Cc1ccc(/C=C2\SC(=S)N(CCCC(=O)Nc3ccc(O)cc3)C2=O)cc1	-4.9%	?	?	·	·	-35.5%
COc1ccccc1O	·	·	·	-7.3%	0.5%	·
CN(C)c1ccc(NC(=O)CSc2nc3ccccc3c(=O)n2C2CCCCC2)cc1	11.1%	?	?	7.08µM*	-18.3%	-28.1%[46.1 µM]
O=C(Nc1ccccc1)c1cccc(N2CCCS2(=O)=O)c1	2.7%	-7.2%	-4.9%	·	·	·
O=C(COc1ccc(F)cc1)Nc1ccc(Cl)c(-c2nc3ccccc3[nH]2)c1	28.2µM*	?	-2.0%	·	·	·
CN1CCN(c2ccc(NC(=O)c3cccc(OCc4ccccc4)c3)cc2)CC1	?	14.1µM*[quencher]	?	12.9%	-5.5%	-6.7%[46.1 µM]
CCCn1nnc(NC(=S)NC(=O)c2ccc(-c3ccc(Br)cc3)o2)n1	-10.2%	-13.0%	-11.4%	·	·	?
SMILES	Tau fibril FP	Tau fluor counter	Tau ThT inhib	ALDH1A1 inh	HPGD block	NPSR antagonist
COc1ccc(NC(=O)Nc2ccc(N(C)C)cc2)cc1	10.4%	?	12.6µM*	-4.4%	-5.6%	-1.7%[46.1 µM]
COc1ccc(-n2c(C)nc3sc4c(c3c2=O)CCCC4)cc1	-5.3%	-7.0%	-6.0%	?	·	-39.1%
CCOc1cc(OCC)cc(C(=O)Nc2cccc(-c3nc4ccccc4[nH]3)c2)c1	?	?	-19.5%	·	·	·
Cc1ccc(CO)cc1	·	·	·	-0.7%	-16.0%	·
Cn1c(SCc2n[nH]c(=S)o2)nnc1-c1ccccc1	0.9%	-4.8%	-7.1%	0.5%	-7.4%	12.9%
COc1ccc(S(=O)(=O)N=Nc2c(O)[nH]c3ccccc23)cc1	-1.2%	-9.4%	-19.0%	25.1µM*	·	13.3%
COC(=O)C1=C(C)NC(=O)/C1=C\c1cc(C)n(-c2ccccc2F)c1C	-8.7%	-23.8%	?	15.8µM*	·	-3.1%
CCOC(=O)c1c(-c2ccc(C)o2)csc1NC(=O)CN1CCCCC1	-6.4%	-6.5%	?	?	·	?
CCOC(=O)c1sc2ncn(/N=C/c3ccc(O)cc3)c(=O)c2c1C	?	?	?	20µM*	·	-28.9%
Cc1onc(-c2c(F)cccc2Cl)c1C(=O)NC(=S)NC1CCSC1=O (stereo unspecified)	?	-3.3%	1.6%	10µM*	?	-13.1%
Cc1[nH]c2ccc(F)cc2c1CCN(Cc1cccnc1)C(=S)Nc1cccc(F)c1	13.0%	?	-13.2%	-6.3%	·	10µM*
CC(C)c1ccc(S(=O)(=O)N2CCN(C(=S)NCc3ccco3)CC2)cc1	-0.7%	0.8%	5.0%	-1.7%	28.2µM*	-24.7%
O=C(O)Cc1cccnc1	·	·	·	-4.0%[13.5 µM]	-6.9%	·
COC(=O)C1CCN(Cc2ccc(C)cc2)CC1	-5.2%	-5.1%	-5.6%	5.8%	1.7%	1.9%[46.1 µM]
CCOC(=O)CSc1nc2sc3c(c2c(=O)[nH]1)CC(C)(CC)OC3 (stereo unspecified)	-3.2%	-12.2%	-15.5%	?	-9.2%	-13.9%[46.1 µM]
O=C(O)/C=C/C(=O)Nc1cccc(C(F)(F)F)c1	6.9%	-6.5%	-5.1%	20µM*	0.3%	17.1%
CCOC(Cn1cc(C)c(=O)[nH]c1=O)OCC	-4.4%	0.0%	1.0%	1.5%	·	11.3%
O=C(c1ccco1)N1CCC[C@@]2(CCN(Cc3ccccc3)C2)C1	·	·	·	-12.3%	-6.1%	·
CC(NC(=O)C1CCC1)c1ccc(Br)cc1 (stereo unspecified)	-4.0%	6.4%	5.4%	5.0%	-28.4%	16.1%
O=C(O)CCC(=O)Nc1sc2c(c1C(=O)Nc1ccccc1)CCCCC2	?	-29.8%	14.1µM*	?	·	-19.3%
Cc1ccc(O)c(-c2cc(-c3cccc(F)c3)n[nH]2)c1	?	31.6µM*[quencher]	-11.8%	-4.7%	15.8µM*	?
